Measured values: paper PMC4336329 (PLoS ONE, 2015)
The whole screen tested about 310,000 compounds, of which about 14,000 (4.5%) showed an effect of 50% or more. The effect is printed as a negative number. This excerpt belongs to a sample that is enriched for strong results.

biological target: human ether-à-go-go-related gene (hERG) potassium channel (human, UniProt Q12809); assay: primary screen, population patch clamp on CHO cells stably expressing hERG; higher = less effect of the substance
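Note: peak tail current of the secondary pulse compared with the same well before compound.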

Chain of human ether-à-go-go-related gene (hERG) potassium channel (Q12809 whole entry, looked up): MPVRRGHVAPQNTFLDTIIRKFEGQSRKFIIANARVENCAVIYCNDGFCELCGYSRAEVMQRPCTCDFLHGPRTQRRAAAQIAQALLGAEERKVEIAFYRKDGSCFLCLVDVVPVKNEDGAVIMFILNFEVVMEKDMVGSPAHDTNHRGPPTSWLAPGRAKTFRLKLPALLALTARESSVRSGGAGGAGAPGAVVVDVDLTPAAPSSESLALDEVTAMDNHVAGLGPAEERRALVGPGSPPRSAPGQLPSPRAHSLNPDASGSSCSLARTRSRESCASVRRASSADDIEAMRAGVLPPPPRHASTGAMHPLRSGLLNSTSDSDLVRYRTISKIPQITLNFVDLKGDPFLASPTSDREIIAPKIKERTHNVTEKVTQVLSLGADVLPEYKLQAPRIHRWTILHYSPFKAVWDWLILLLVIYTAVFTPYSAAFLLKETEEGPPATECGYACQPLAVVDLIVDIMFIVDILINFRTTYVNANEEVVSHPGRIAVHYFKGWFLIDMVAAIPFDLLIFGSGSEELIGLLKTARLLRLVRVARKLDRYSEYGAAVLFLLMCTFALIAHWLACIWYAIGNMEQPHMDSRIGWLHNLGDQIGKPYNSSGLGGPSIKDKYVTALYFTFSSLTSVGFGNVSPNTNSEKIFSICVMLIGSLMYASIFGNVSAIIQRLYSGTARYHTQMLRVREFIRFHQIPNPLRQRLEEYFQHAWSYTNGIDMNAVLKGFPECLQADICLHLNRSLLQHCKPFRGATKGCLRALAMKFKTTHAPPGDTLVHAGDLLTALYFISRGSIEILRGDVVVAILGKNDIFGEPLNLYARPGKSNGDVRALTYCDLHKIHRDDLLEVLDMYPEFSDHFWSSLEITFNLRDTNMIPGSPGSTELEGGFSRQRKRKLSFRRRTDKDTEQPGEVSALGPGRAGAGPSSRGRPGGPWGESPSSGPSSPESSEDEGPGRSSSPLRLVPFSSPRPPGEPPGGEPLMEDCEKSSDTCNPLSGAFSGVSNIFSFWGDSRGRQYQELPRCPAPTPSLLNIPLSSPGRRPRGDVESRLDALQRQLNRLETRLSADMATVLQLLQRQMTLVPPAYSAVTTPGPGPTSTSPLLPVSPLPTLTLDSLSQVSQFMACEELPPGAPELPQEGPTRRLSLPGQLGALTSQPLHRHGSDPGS

SMILES | hERG current change (%, negative = inhibition) at 10uM
Cc1ccc(N(CC(O)CN2CCCC2)S(=O)(=O)c2ccccc2)cc1 (centres unmarked) | -68.2%
Cc1csc(NC(=O)CCC(=O)N(CC(=O)NC2CCCC2)c2ccccc2)n1 | -3.43%
O=C(Nc1ccnn1C1CCN(CCCc2ccccc2)CC1)c1ccccc1 | -80.8%
C#CCOc1ccccc1CNC1CCN(Cc2ccccc2)CC1.O=C(O)C(=O)O | -29.3%
COc1ccc(C(=O)N/C(=C\c2ccc3c(c2)OCO3)C(=O)Nc2ccc(C(=O)O)cc2)cc1 | 17.8%
CN(C)CCN(C(=O)C1=COCCO1)c1nc2ccc(F)cc2s1.Cl | -73%
CCn1c(CSc2nncn2-c2ccc(OC)cc2)nc2cc(S(=O)(=O)N(C)C)ccc21 | -14.5%
Cc1nc(Nc2ccc(Cl)cc2)c2oc3ccccc3c2n1 | 3.95%
Cc1ccc(-c2csc(N3CCN(CCCn4c(-c5ccncc5)nc5ccccc54)CC3)n2)cc1 | -32.4%
O=C(COc1cc(F)ccc1[N+](=O)[O-])Nc1ccc2c(c1)OCO2 | 1.25%
NC(=O)CC(NC(=O)c1cccc(Br)c1)c1ccc(NC2CCCCCCCCCCC2)c([N+](=O)[O-])c1 (centres unmarked) | 5.21%
CCSc1nc(O)cc(=O)n1-c1ccc(OC)cc1 | 3.73%
Cl.OC(CCCCN1CCCCC1)c1ccccc1 (centres unmarked) | -18.1%
CCC(C)c1ccccc1N1CC(C(=O)N2CCN(C(=O)c3ccco3)CC2)CC1=O (centres unmarked) | -12.6%
O=C1C=C(c2cccc(Cl)c2)C[C@@H](c2ccc(Cl)cc2)C1 | 24.4%
COc1ccc(OC)c(N2C(=O)CC(Cc3ccc(C)cc3)C2=O)c1 (centres unmarked) | -2.87%
Cc1ccc(C)c(NS(=O)(=O)c2ccc(-c3cnc(C4CC4)o3)cc2)c1 | 4.27%
CC(C)CC(=O)Nc1nnc(S(=O)(=O)N2CCCCCC2)s1 | -15%
C/C(=N\NC(=O)Nc1ccccc1)c1ccccc1 | 9.14%
Cl.OC(COc1ccc(F)cc1)CN1CCN(c2ccccc2F)CC1 (centres unmarked) | -66.6%
COc1cc(NC(=O)CN2CCN(Cc3ccc4c(c3)OCO4)CC2)cc(OC)c1.O=C(O)C(=O)O | -47%
O=C(/C=C/c1ccc(S(=O)(=O)N2CCOCC2)cc1)N1CCN(c2ccc(F)cc2)CC1 | -25.6%
COc1cccc(NC(=S)N2CCN(C/C=C/c3ccccc3)CC2)c1 | -44.7%

SMILES | hERG current change (%, negative = inhibition) at 10uM
Cc1cc(C)c2nc(NNC(=O)c3cc(-c4cccs4)nc4ccccc34)sc2c1 | 18.3%
COc1ccc(OC)c(-c2csc(NC(=O)Cc3ccccc3OC)n2)c1 | -0.305%
Cc1oc(-c2cccc(F)c2)nc1CN1CCCCC1CCc1ccccn1 (centres unmarked) | -91.5%
COc1cc(C(=O)NCC2(N3CCCCC3)CCCCC2)ccc1OCC(=O)N1CCOCC1 | -3.67%
O=C(Cc1ccccc1)NC(=S)Nc1ccc(OC(F)F)cc1 | -2.31%
COc1ccc(OCC(=O)c2c(O)c3ccccc3oc2=O)cc1 | -12.4%
CCOC(=O)c1ccc(NC(=O)C2CCN(C(=O)c3ccc(OC)c(OC)c3)CC2)cc1 | -58.7%
COC(=O)c1ccc(NC(=S)NCCc2cccc(C)c2)cc1 | -2.3%
O=C(c1ccco1)N1CCN(Cc2nc3ccccc3c(=O)n2-c2ccc(F)cc2)CC1 | -18.8%
COCCn1c(COc2ccc(OC)cc2)nc2ccccc21 | -14.3%
CS(=O)(=O)Nc1ccc(C2=NN(C(=O)c3ccco3)C(c3ccc(F)cc3)C2)cc1 (centres unmarked) | -81.1%
COc1ccc(S(=O)(=O)NCc2cccnc2)cc1NC(=O)c1ccc(C)cc1 | -17.6%
O=C(CCc1nnc2ccc(NCc3ccccc3Cl)nn12)N1CCC2(CC1)OCCO2 | -67.7%
Cc1ccc2[nH]c3c(c2c1)CCNC3=O | 4.86%
C/C(=C/c1ccccc1)C(=O)N1CCN(c2ccccc2)CC1 | -16.2%
CN1CCN(c2nc3c(c(=O)n(C)c(=O)n3C)n2Cc2ccccc2F)CC1 | -4.91%
CC1CCCN(C(=O)CNC(=O)Cn2ccc3ccccc3c2=O)C1 (centres unmarked) | -5.78%
Cc1cc(Cl)c2oc(C(=O)N3CCN(c4ccncc4)CC3)c(C)c2c1 | -75.9%
COc1ccc(C(=O)N2CCN(c3ccc(C)cc3)CC2)cc1OC | -21.8%
CS(=O)(=O)Nc1ccc(S(=O)(=O)N2CCCC2)cc1 | 8.49%
Cc1cc(C)cc(NC(=O)C(OC(=O)c2cc[n+]([O-])cc2)c2ccccc2)c1 (centres unmarked) | -74%
CCOC(=O)c1[nH]ncc1CN1CCCC(C(=O)c2cc(Cl)ccc2OC)C1 (centres unmarked) | -71.1%
Cl.OC(c1ccccc1)(c1ccc(F)cc1)C(c1ccccc1)N1CCOCC1 (centres unmarked) | 16.8%

SMILES | hERG current change (%, negative = inhibition) at 10uM
O=S(=O)(Nc1ccc2c(c1)OCCO2)c1cnc[nH]1 | 7.8%
COCC(=O)N1CCc2ccc(NC(=O)c3ccc(C(F)(F)F)cc3)cc2C1 | -38.3%
COc1cc(=O)n(C)c2ccccc12 | -4.88%
COc1cc(OC)cc(C(=O)Nc2cccc(NC(C)=O)c2)c1 | -1.56%
O=C(Nc1ccnn1C1CCN(Cc2ccn[nH]2)CC1)c1ccccc1 | -18.2%
O=C(c1cccc([N+](=O)[O-])c1)N1CCN(c2ccc(Cl)cc2)CC1 | -41.1%
OCC1(CCOc2ccccc2)CCN(Cc2ccc3c(c2)OCCO3)CC1 | -75.1%
COCc1c(C(=O)N2CCN(CCOc3ccccc3)CC2)oc2ccccc12 | -63.5%
O=C(Nc1ccc(Oc2cccnc2)cc1)C1CCN(Cc2ccc(F)cc2)CC1 | -55.2%
CCN(CC)Cc1c(C(=O)N/N=C/c2c(Cl)cccc2Cl)nnn1-c1nonc1N | 11.8%
Cl.c1ccc2c(c1)oc1c(Nc3ccc(CN4CCOCC4)cc3)ncnc12 | -62%
CN(CCc1ccccc1)C1CCCN(C(=O)Cn2cccn2)C1 (centres unmarked) | -1.49%
CCOC(=O)c1sc(NS(=O)(=O)c2cc(C)ccc2C)nc1C | 10.4%
COc1ccc(N2C(=S)N(C(=O)c3ccccc3)C(=Nc3ccccc3)C2=Nc2ccccc2)cc1 | -3.16%
COc1ccccc1NC(=O)CCSc1nnc(-c2ccncc2)o1 | -2.96%
Cc1ccccc1C1=NCC(=S)Nc2ccc(Cl)cc21 | 0.98%
COc1ccccc1NS(=O)(=O)c1ccc(C(=O)NCC(c2ccccc2OC)N(C)C)cc1 (centres unmarked) | -0.121%
C=CCn1c(C)cc(C(=O)COC(=O)c2ccc3c(c2)NC(=O)CS3)c1C | 4.69%
CC(NC(=O)c1ccco1)C(=O)N1CCN(C(c2ccccc2)c2ccccc2)CC1 (centres unmarked) | -15.7%
COc1ccc(C(c2nnnn2Cc2cccs2)N2CCN(c3ccc(F)cc3)CC2)cc1OC (centres unmarked) | -69.4%
CCOC(=O)C1CCN(C(=O)CCNC(=O)c2cc(OC)c(OC)c(OC)c2)CC1 | 10.9%
Cc1ccc(C(=O)N[C@@H](C)CN2C3=NC[C@H](C(C)C)N3C[C@H]2Cc2ccc(O)cc2)cc1Br | -77.7%
O=C(NCC1CCN(C(=O)c2ccc([N+](=O)[O-])cc2)CC1)C(=O)Nc1ccccc1 | -36.8%

SMILES | hERG current change (%, negative = inhibition) at 10uM
COCCCNC(=O)c1ccc(CS(=O)(=O)c2cccc(C(F)(F)F)c2)o1 | -8.62%
O=C(c1ccc(Cl)cc1)N1CCCCC(Cl)C1=O (centres unmarked) | 7.57%
Cc1cccc(NC(=O)NCC(c2ccc(F)cc2)N2CCN(C)CC2)c1 (centres unmarked) | -42.6%
CCOCCCNC(=O)c1ccc(CS(=O)(=O)c2cccc(C(F)(F)F)c2)o1 | 6.78%
COc1cc(NC(=O)c2ccc(COCC(F)(F)F)o2)cc(OC)c1OC | -16.8%
COc1ccc(/C=C2\CCCCC2=O)cc1 | -6.19%
CCOC(=O)CNc1c(-c2ccc(O)cc2)nc2ccc(Cl)cn12.Cl | -39.7%
CC1CCN(c2nc(NCc3ccco3)nc(N)c2[N+](=O)[O-])CC1 | -11.9%
CCC1CCCCN1C(=O)CSc1nnc(-c2ccco2)o1 (centres unmarked) | 4.11%
Nc1cc(N2CCCCC2)c(Cl)cc1[N+](=O)[O-] | -10.8%
CC(NCc1ccccc1)C1COc2ccccc2O1 (centres unmarked) | 2.12%
Cc1ccc(NC(=O)c2cc(S(=O)(=O)N3CCOCC3)cn2C)cc1Cl | 11.2%
CCOC(=O)c1cnc2ccc(C)cc2c1NCCN1CCOCC1.Cl | -65.7%
CSc1nc(N)nc(C(C)C)n1 | -5.59%
O=C(Nc1ccc(S(=O)(=O)NC2=NCCCCC2)cc1)c1ccco1 | 2.7%
O=C(Nc1cccc(C(=O)N2CCCC2)c1)c1ccccc1 | 2.2%
O=C1c2ccccc2C(=O)N1c1ccc(S(=O)(=O)N2CCCCC2)cc1 | 15.4%
O=C1C=C(NCc2ccco2)CC(c2ccc(Cl)cc2)C1 (centres unmarked) | -61.5%
COC(=O)c1[nH]c2ccc(Br)cc2c1NC(=O)CN1CCCCC1CCO (centres unmarked) | -2.6%
CCC(C)NC(=O)c1ccccc1NC(=O)/C(=C/c1ccc(OC)cc1)c1ccccc1 (centres unmarked) | 3.99%
